Results from article PMC8384837, “Expanding the binding specificity for RNA recognition by a PUF domain”.
Residue numbers refer to the chain shown, from its start.

Columns and labels:
Assay in all cases: yeast three-hybrid, YBZ-1, SC-Leu-His + 0.5 mM 3-AT, 4 days
Conditions in all cases: tags: N-Gal4 AD-HA kept; label: inside an RPR1-promoter hybrid RNA with tandem MS2 sites; ssRNA
PUM1 PUF domain R3-EWC = PUM1 PUF domain R3-EWC (Homo sapiens, UniProt Q14671 828-1176, C935E;R936W;Q939C)
Summary of the method: (§1)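 Each repeat of the Pumilio-1 PUF domain was randomized at its three base-contacting residues, and these libraries were co-expressed from a centromeric plasmid with matching RNA elements in strain YBZ-1. After four days on SC-Leu (input) or SC-Leu-His + 0.5 mM 3-AT (selection), the repeat regions were PCR-amplified and Illumina-sequenced. The interaction score compares variant frequency between input and selection as a log change, computed in log2 with a pseudocount of 1 for absent variants.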

PUM1 PUF domain R7-LNR = PUM1 PUF domain R7-LNR (Homo sapiens, UniProt Q14671 828-1176, S1079L;E1083R)
Summary of the method: as §1

PUM1 PUF domain R6-GFG = target: T1, PUM1 PUF domain R6-GFG (Homo sapiens, UniProt Q14671 828-1176, N1043G;Y1044F;Q1047G)
T1 sequence: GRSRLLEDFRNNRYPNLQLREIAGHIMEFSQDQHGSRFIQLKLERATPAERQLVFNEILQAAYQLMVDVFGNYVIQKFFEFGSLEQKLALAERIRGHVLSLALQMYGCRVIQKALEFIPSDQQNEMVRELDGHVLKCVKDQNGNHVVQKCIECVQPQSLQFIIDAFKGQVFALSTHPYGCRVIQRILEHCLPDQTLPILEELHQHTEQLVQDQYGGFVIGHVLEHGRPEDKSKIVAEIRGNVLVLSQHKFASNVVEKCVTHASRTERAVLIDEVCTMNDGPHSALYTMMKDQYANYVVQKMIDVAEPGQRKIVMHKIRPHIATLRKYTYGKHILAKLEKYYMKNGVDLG
Summary of the method: as §1

PUM1 PUF domain R1-KHR = PUM1 PUF domain R1-KHR (Homo sapiens, UniProt Q14671 828-1176, S863K;R864H;Q867R)
Summary of the method: as §1

PUM1 PUF domain R1-VYR = PUM1 PUF domain R1-VYR (Homo sapiens, UniProt Q14671 828-1176, S863V;R864Y;Q867R)
Summary of the method: as §1

PUM1 PUF domain R8-KHG = PUM1 PUF domain R8-KHG (Homo sapiens, UniProt Q14671 828-1176, N1122K;Y1123H;Q1126G)
Summary of the method: as §1

PUM1 PUF domain R2-NRD = PUM1 PUF domain R2-NRD (Homo sapiens, UniProt Q14671 828-1176, Y900R;Q903D)
Summary of the method: as §1

PUM1 PUF domain R6-SRE = target: T2, PUM1 PUF domain R6-SRE (Homo sapiens, UniProt Q14671 828-1176, N1043S;Y1044R;Q1047E)
T2 sequence: T1 sequence with G216S, F217R, G220E
Summary of the method: as §1

GGCUAGAACUAGUGGAUCCCCCGGCGCCCGGCGGCUCGAGCCCGGGUAAGUGUAACUAGUCUGCAUGCCGCCGGGCGCCAUGCCUGCAGGUCGACUCUAGAAAACAUG
binding signal (PUM1 PUF domain R3-EWC): 4.45 log2 enrichment (interaction score)

GGCUAGAACUAGUGGAUCCCCCGGCGCCCGGCGGCUCGAGCCCGGGUAAGUCUAAAUAGUCUGCAUGCCGCCGGGCGCCAUGCCUGCAGGUCGACUCUAGAAAACAUG
binding signal (PUM1 PUF domain R7-LNR): 3.62 log2 enrichment (interaction score)

GGCUAGAACUAGUGGAUCCCCCGGCGCCCGGCGGCUCGAGCCCGGGUAAGUGUAAAUAGUCUGCAUGCCGCCGGGCGCCAUGCCUGCAGGUCGACUCUAGAAAACAUG
binding signal (PUM1 PUF domain R6-GFG): 3.55 log2 enrichment (interaction score)

GGCUAGAACUAGUGGAUCCCCCGGCGCCCGGCGGCUCGAGCCCGGGUAAGUGUAAAUUGUCUGCAUGCCGCCGGGCGCCAUGCCUGCAGGUCGACUCUAGAAAACAUG
binding signal (PUM1 PUF domain R1-KHR): 2.59 log2 enrichment (interaction score)

GGCUAGAACUAGUGGAUCCCCCGGCGCCCGGCGGCUCGAGCCCGGGUAAGUGUAAAUCGUCUGCAUGCCGCCGGGCGCCAUGCCUGCAGGUCGACUCUAGAAAACAUG
binding signal (PUM1 PUF domain R1-KHR): 5.17 log2 enrichment (interaction score) | binding signal (PUM1 PUF domain R1-VYR): 2.62 log2 enrichment (interaction score)

GGCUAGAACUAGUGGAUCCCCCGGCGCCCGGCGGCUCGAGCCCGGGUAAGCGUAAAUAGUCUGCAUGCCGCCGGGCGCCAUGCCUGCAGGUCGACUCUAGAAAACAUG
binding signal (PUM1 PUF domain R8-KHG): 5.27 log2 enrichment (interaction score)

GGCUAGAACUAGUGGAUCCCCCGGCGCCCGGCGGCUCGAGCCCGGGUAAGGGUAAAUAGUCUGCAUGCCGCCGGGCGCCAUGCCUGCAGGUCGACUCUAGAAAACAUG
binding signal (PUM1 PUF domain R8-KHG): 3.34 log2 enrichment (interaction score)

GGCUAGAACUAGUGGAUCCCCCGGCGCCCGGCGGCUCGAGCCCGGGUAAGUGUAAAAAGUCUGCAUGCCGCCGGGCGCCAUGCCUGCAGGUCGACUCUAGAAAACAUG
binding signal (PUM1 PUF domain R2-NRD): 3.12 log2 enrichment (interaction score)

GGCUAGAACUAGUGGAUCCCCCGGCGCCCGGCGGCUCGAGCCCGGGUAAGUGGAAAUAGUCUGCAUGCCGCCGGGCGCCAUGCCUGCAGGUCGACUCUAGAAAACAUG
binding signal (PUM1 PUF domain R6-SRE): 5.64 log2 enrichment (interaction score)
